In PubChem BioAssay (NCATS):
Records with an inconclusive call do not appear. Active and inactive are the calls of the source. Unless noted, calls come from the whole dose curve; as a rule, active = well fitted curve in either direction with a large enough effect (not every such curve was filed as active); inconclusive = small, poorly fitted or top-dose-only effect, or another doubt; inactive = flat fitted curve, though single readings scatter.

Columns and labels:
[1] = biological target: Lysosomal acid glucosylceramidase (Homo sapiens) (UniProt P04062); experiment: Glucocerebrosidase-p2 (AID 348; in the data active = potency below about 10 µM; note: potency is the fitted concentration of half-maximal effect); settings: purified GBA, blue fluorogenic substrate, 40 min
How it was run: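 Compounds titrated from 0.6 nM upwards against 0.2 nM enzyme in pH 5.9 citric acid/KH2PO4, taurocholate, tween-20; blue fluorogenic substrate 80 uM, 40 min room temperature, stopped and read Ex 365/Em 440 for AC50.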

[2] = AP1 Signaling Pathway (AID 357); settings: ME-180 AP-1-bla reporter, EGF-induced, beta-lactamase ratio, 5 h; at 7.69 µM (top of the series) unless noted; note: % is set by controls: 0 for no effect and ±100 for the full control effect
How it was run: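 Modulation of EGF-driven AP-1 transcription was assessed with a beta-lactamase reporter in ME-180 cells. Compound and EC50 EGF were co-incubated 5 hours at 37 °C before 2.5-hour CCF4 loading at room temperature and dual-emission reading.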

[3] = biological target: Cytochrome P450 1A2 (Homo sapiens) (UniProt P05177); experiment: p450-cyp1a2 (AID 410; calls by dose curve; note: potency is the fitted concentration of half-maximal effect); settings: recombinant CYP1A2, luciferin-ME demethylation, luminescence; series mostly up to 57 µM
How it was run: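 20nM CYP1A2 with 100uM Luciferin-ME (at Km) in 100mM KPO4; compound preincubated 10 min, NADPH regeneration added, 60 min at room temperature. Luciferin quantified by luminescence after detection reagent; normalized to 57 uM furafylline.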

[4] = NFAT Signaling Pathway (AID 444); settings: Jurkat NFAT-bla M1, carbachol, beta-lactamase ratio, 5 h; at 7.69 µM (top of the series) unless noted;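 note: carbachol stimulus at about its EC50 of 1 µM final; % is set by controls: 0 for no effect and ±100 for the full control effect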
How it was run: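 Jurkat cells carrying an NFAT-driven β-lactamase reporter and co-transfected muscarinic M1 receptor were treated with compound plus carbachol (1 uM final, an EC50 level) for 5 h at 37 °C. CCF4 loading followed for 1 h at RT; 460/530 nm ratio gave %activity.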

[5] = Stat Signaling Pathway (AID 446); settings: ME-180 SIE beta-lactamase reporter, IL-6 stimulated, 5 h; at 7.69 µM (top of the series) unless noted;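 note: ME-180 cervical cancer cells given 40 pM IL-6 alongside compound; SIE-controlled beta-lactamase reporter measured as 460/530 nm FRET emission ratio; % is set by controls: 0 for no effect and ±100 for the full control effect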
How it was run: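 Reporter line: ME-180 cervical carcinoma, SIE-beta-lactamase. Treatment: compound with 40 pM IL-6, 5 hrs, 37 C, in low-serum OPTI-MEM with 10 mM HEPES pH 7.3. Detection: 460/530 nm fluorescence.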

[6] = biological target: Glucocorticoid receptor (Homo sapiens) (UniProt P04150); experiment: GR-GFP Redistribution (AID 450;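 active = compounds whose dose series gives a full or clear partial fitted curve of increased nuclear translocation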; note: potency is the fitted concentration of half-maximal effect); settings: U2OS GR-GFP nuclear translocation, laser cytometry, 2 h
[7] = biological target: Glucocorticoid receptor (Homo sapiens) (UniProt P04150); experiment: GR-EFC Redistribution (AID 451; calls by dose curve; note: potency is the fitted concentration of half-maximal effect); settings: CHO-K1 GR-EFC translocation, beta-gal luminescence, 2 h
How it was run: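 CHO-K1 cells stably expressing nuclear-localized β-gal enzyme acceptor and GR fused C-terminally to the enzyme donor fragment; ligand-driven nuclear translocation restores β-gal by complementation. Compounds titrated up to 46 uM final, 2 h at 37 °C; luminescence read.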

[8] = biological target: Mitogen-activated protein kinase 10 (Mus musculus) (UniProt Q61831); experiment: JNK3 AlphaScreen Assay (AID 530); settings: JNK3 lysate, c-Jun phosphorylation; series mostly up to 57.1 µM;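 note: kinase came from lysate of stimulated human HepG2 cells; signal reports phosphorylation of biotinylated GST-cJun 1-79 at Ser73 with 10 µM ATP; % is set by controls: 0 for no effect and ±100 for the full control effect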
How it was run: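 Inhibitors reduce antibody binding to phosphorylated biotin-cJun, lowering AlphaScreen luminescence. Lysates from HepG2 cells pre-activated by IL-1beta plus TNF-alpha supplied JNK3; compounds were titrated.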

[9] = biological target: Cytochrome P450 3A4 (Homo sapiens) (UniProt P08684); experiment: qHTS Assay for Activators of Cytochrome P450 3A4 (AID 885; active = well fitted curve in the direction sought with a large enough effect; an effect the other way counts as inactive or inconclusive; note: nearly all actives have a fitted effect of over 65% in size); settings: recombinant CYP3A4, Luciferin-PPXE luminescence, 60 min; series mostly up to 57.1 µM
How it was run: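 Signal was normalized against complete inhibition by 57 uM ketoconazole. The reaction used 20nM CYP3A4 with 25uM Luciferin-PPXE, 10-min compound preincubation and a 60-min NADPH-supported step at RT.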

[10] = Confirmation and Secondary Assay for Modulators of Hemoglobin Beta Chain Splicing at IVS2 654 locus (AID 910; active = well fitted curve in the direction sought with a large enough effect; an effect the other way counts as inactive or inconclusive;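 note: per-well total GFP intensity by laser scanning cytometry after 2-day treatment; % of control where 0% means no effect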); settings: HeLa EGFP-654 splicing reporter, GFP fluorescence, 48 h; series mostly up to 38.3 µM
How it was run: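 HeLa cells stably carrying EGFP interrupted by mutant beta-globin IVS2-654 intron (CMV-driven) were treated with compound for 2 days at 37C; corrected splicing was scored as total peak GFP intensity per well (488 nm excitation, 500-520 nm emission).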

[11] = qHTS Assay for Lipid Storage Modulators (AID 1519; calls by dose curve); settings: Drosophila S3 cells, BODIPY lipid droplet/cell ratio, laser cytometry, cells loaded with oleic acid; for activity change, negative = inhibition: at 57.5 µM (top of the series)
How it was run: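 Cells seeded at 5,000 per well were treated with compounds over a concentration series and loaded with oleic acid (400 uM, as added). Lipid droplet fluorescence (488 nm excitation, 500-530 nm channel) was read by laser-scanning cytometry and normalized to 20 uM Triacsin C.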

[12] = biological target: Ubiquitin carboxyl-terminal hydrolase 1 (Homo sapiens) (UniProt O94782); experiment: Inhibitors of USP1/UAF1: Pilot qHTS (AID 504865; active = well fitted curve in the direction sought with a large enough effect; an effect the other way counts as inactive or inconclusive;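 note: rhodamine fluorescence freed from ubiquitin-rhodamine substrate followed over time; top concentration of the series differs between compounds; % is set by controls: 0 for no effect and ±100 for the full control effect; nearly all actives have a fitted effect of over 35% in size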); settings: purified USP1/UAF1, Ub-rhodamine cleavage fluorescence; series mostly up to 54.9 µM
How it was run: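 USP1/UAF1 complex at 1 nM preincubated 15 min at room temperature with compound, then Ub-Rho substrate added at 150 nM final. Fluorescence (480/540 nm) read kinetically in 50 mM HEPES pH 7.8, 0.5 mM EDTA, 1 mM TCEP, 0.1 mg/ml BSA, 0.01% Tween-20.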

[13] = Primary qHTS for small molecule stabilizers of the endoplasmic reticulum resident proteome: Secreted ER Calcium Modulated Protein (SERCaMP) assay (AID 1508630; active = well fitted curve in the direction sought with a large enough effect; an effect the other way counts as inactive or inconclusive; note: % is set by controls: 0 for no effect and ±100 for the full control effect); settings: SH-SY5Y GLuc-SERCaMP (Gaussia luciferase released on ER calcium loss) secretion, thapsigargin, luminescence; series mostly up to 38.4 µM
How it was run: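 GLuc-SERCaMP-expressing SH-SY5Y cells, pretreated 16 h with compound, are challenged with thapsigargin to empty ER calcium stores; after 4 h, coelenterazine is added directly to the medium and luminescence is imaged.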

[14] = biological target: 3',5'-cyclic-AMP phosphodiesterase 4B (Homo sapiens) (UniProt Q07343); experiment: qHTS Assay for Inhibitors of PDE-IV (AID 607; active = well fitted activation curve with a large enough effect in the main read-out, with a control signal flat, not every such curve was filed as active; note: % of control where 0% means no effect); settings: HEK293 ACTOne CNG channel cells, membrane potential fluorescence; series mostly up to 22.9 µM
How it was run: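 Cell-based read-out of cAMP via a modified cyclic nucleotide-gated channel and membrane potential dye (535/590 nm) in HEK293 cells expressing PDE4 endogenously. Compounds tested up to 22.9 uM final; 100 uM RO 20-1724 reference.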

[15] = Confirmation and Secondary Assay for Modulators of Hemoglobin Beta Chain Splicing at IVS2 705 locus (AID 930; active = well fitted curve in the direction sought with a large enough effect; an effect the other way counts as inactive or inconclusive;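 note: HeLa cells stably expressing the EGFP-705 splicing reporter; GFP fluorescence per well restored by corrected splicing of the IVS2-705 intron in EGFP; % of control where 0% means no effect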); settings: HeLa EGFP-705 splicing reporter, GFP fluorescence, 48 h; series mostly up to 38.3 µM
How it was run: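 Fluorescence gain (488 nm laser, 500-520 nm PMT) reflects restored correct splicing of a mutant IVS2-705 intron inside EGFP in stably transfected HeLa cells after 2-day compound treatment.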

[16] = biological target: Cytochrome P450 3A4 (Homo sapiens) (UniProt P08684); experiment: qHTS Assay for Inhibitors and Substrates of Cytochrome P450 3A4 (AID 884; active = well fitted curve in the direction sought with a large enough effect; an effect the other way counts as inactive or inconclusive; note: potency is the fitted concentration of half-maximal effect; nearly all actives have a fitted effect of over 50% in size); settings: recombinant CYP3A4, Luciferin-PPXE luminescence; series mostly up to 57.1 µM
How it was run: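 20 nM human CYP3A4 with 25 uM Luciferin-PPXE (at KM) in 200 mM KPO4, preincubated 10 min with compound; NADPH regeneration started a 60 min RT reaction. Luciferin detected by luminescence, normalized to 57 uM ketoconazole as full inhibition.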

[17] = biological target: Cytochrome P450 2C19 (Homo sapiens) (UniProt P33261); experiment: qHTS Assay for Inhibitors and Substrates of Cytochrome P450 2C19 (AID 899; active = well fitted curve in the direction sought with a large enough effect; an effect the other way counts as inactive or inconclusive; note: potency is the fitted concentration of half-maximal effect; nearly all actives have a fitted effect of over 60% in size); settings: recombinant CYP2C19, luciferin-H EGE luminescence; series mostly up to 57.1 µM
How it was run: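 Human CYP2C19 (5nM) with Luciferin-H EGE at 10uM (its KM) in 50mM KPO4 was preincubated with compound for 10 min at 37C. NADPH regeneration started a 60 min 37C reaction. Luciferin was read by luminescence, normalized to 57uM ketoconazole.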

[18] = measured here: cell count channel max response
[19] = measured here: lipid channel max response

Ubiquitin carboxyl-terminal hydrolase 1 (Homo sapiens), sequence (O94782 whole entry, looked up): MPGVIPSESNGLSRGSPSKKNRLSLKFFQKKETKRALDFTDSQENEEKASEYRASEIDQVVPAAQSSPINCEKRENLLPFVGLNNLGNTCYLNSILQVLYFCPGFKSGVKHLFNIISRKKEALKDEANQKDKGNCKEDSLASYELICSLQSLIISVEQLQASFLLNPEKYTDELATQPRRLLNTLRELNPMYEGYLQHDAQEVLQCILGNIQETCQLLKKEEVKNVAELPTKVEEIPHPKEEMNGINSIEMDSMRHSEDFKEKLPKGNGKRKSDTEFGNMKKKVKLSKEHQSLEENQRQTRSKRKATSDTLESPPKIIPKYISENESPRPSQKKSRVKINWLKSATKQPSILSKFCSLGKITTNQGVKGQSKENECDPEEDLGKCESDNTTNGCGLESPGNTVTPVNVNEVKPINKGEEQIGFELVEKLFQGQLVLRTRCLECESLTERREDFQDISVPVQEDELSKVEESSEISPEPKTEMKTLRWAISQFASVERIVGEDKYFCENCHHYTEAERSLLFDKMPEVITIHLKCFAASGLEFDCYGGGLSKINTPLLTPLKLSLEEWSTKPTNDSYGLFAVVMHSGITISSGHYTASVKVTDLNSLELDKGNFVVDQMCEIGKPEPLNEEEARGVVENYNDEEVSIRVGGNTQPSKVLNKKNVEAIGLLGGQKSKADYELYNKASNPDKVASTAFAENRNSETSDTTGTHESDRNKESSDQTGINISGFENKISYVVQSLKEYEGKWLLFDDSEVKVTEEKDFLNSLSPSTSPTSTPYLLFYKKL
Cytochrome P450 1A2 (Homo sapiens), sequence (P05177 whole entry, looked up): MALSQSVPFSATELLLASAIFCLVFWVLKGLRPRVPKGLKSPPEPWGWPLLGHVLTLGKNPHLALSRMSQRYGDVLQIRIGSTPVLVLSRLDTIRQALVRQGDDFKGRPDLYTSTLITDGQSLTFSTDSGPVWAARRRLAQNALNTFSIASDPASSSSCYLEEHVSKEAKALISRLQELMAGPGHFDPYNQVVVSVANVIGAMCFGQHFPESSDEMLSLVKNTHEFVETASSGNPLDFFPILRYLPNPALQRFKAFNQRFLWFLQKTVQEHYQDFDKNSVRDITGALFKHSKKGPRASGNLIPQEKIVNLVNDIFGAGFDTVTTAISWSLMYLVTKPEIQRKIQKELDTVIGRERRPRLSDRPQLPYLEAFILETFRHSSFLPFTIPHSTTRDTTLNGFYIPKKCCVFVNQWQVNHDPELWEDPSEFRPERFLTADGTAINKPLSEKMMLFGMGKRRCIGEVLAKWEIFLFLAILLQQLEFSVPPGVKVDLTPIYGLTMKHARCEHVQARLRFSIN
Cytochrome P450 3A4 (Homo sapiens), sequence (P08684 whole entry, looked up): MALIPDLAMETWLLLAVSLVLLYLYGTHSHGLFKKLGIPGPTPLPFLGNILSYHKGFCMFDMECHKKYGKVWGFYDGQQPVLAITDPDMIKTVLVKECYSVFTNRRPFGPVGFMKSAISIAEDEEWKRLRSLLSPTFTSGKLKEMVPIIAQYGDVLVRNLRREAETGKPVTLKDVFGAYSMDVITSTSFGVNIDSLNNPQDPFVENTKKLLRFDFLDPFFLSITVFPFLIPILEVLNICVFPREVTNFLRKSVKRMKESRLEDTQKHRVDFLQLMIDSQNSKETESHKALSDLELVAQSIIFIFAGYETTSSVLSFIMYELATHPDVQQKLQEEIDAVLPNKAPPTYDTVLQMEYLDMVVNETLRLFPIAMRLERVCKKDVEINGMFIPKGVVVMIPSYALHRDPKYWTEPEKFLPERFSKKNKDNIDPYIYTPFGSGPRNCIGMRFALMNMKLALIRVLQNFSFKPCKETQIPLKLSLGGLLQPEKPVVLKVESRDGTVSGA
Glucocorticoid receptor (Homo sapiens), sequence (P04150 whole entry, looked up, the tested form may be a part): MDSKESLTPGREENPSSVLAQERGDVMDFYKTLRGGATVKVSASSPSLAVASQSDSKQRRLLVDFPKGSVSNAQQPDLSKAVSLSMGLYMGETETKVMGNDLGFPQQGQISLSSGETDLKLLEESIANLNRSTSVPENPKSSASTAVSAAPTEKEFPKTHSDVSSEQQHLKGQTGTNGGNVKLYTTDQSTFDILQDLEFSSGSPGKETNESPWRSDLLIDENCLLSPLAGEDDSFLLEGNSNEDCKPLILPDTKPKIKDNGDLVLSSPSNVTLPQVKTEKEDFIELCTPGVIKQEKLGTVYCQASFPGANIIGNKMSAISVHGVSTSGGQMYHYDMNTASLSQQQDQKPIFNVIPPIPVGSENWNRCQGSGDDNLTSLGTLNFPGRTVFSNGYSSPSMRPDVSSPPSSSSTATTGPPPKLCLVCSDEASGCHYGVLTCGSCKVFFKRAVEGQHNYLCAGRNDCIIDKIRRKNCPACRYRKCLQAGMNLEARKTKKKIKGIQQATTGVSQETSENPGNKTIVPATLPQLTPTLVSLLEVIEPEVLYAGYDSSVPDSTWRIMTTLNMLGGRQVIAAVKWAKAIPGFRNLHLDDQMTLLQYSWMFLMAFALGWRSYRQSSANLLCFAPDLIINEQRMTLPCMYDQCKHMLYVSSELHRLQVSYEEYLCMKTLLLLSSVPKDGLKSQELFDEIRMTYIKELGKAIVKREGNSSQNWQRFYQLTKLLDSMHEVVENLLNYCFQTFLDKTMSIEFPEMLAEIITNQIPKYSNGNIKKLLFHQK
3',5'-cyclic-AMP phosphodiesterase 4B (Homo sapiens), sequence (Q07343 whole entry, looked up): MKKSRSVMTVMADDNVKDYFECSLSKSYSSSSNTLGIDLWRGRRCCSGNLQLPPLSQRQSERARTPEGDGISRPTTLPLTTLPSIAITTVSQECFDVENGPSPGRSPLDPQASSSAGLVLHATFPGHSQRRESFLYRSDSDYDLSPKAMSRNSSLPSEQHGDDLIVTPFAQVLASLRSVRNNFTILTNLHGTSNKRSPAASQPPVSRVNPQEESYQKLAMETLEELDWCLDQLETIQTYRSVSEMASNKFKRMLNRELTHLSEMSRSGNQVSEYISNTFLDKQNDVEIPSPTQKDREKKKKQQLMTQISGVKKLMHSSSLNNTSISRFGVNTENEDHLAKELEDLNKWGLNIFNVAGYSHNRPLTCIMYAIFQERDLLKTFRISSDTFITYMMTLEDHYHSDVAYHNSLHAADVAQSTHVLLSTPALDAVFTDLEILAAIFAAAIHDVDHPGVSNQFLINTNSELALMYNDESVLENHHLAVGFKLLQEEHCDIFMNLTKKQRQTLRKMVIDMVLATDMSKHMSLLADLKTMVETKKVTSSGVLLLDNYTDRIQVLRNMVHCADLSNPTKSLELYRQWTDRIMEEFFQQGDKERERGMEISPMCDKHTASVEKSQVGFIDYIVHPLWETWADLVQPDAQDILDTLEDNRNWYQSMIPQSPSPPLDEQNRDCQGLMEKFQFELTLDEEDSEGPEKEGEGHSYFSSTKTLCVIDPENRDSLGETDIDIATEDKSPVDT
Lysosomal acid glucosylceramidase (Homo sapiens), sequence (P04062 whole entry, looked up): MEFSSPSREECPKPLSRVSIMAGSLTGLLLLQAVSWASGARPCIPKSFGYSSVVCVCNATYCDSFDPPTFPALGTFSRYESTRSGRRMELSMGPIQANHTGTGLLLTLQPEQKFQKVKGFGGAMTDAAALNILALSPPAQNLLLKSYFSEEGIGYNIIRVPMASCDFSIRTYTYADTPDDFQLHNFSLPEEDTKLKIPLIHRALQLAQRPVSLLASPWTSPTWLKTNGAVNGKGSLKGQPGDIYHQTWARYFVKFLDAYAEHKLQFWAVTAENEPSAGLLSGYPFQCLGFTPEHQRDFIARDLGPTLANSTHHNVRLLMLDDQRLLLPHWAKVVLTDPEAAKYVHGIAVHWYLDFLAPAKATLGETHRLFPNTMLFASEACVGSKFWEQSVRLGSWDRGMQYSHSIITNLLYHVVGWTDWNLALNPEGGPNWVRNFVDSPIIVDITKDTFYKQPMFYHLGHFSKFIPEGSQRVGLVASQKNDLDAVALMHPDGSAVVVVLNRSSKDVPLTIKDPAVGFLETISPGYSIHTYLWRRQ
Cytochrome P450 2C19 (Homo sapiens), sequence (P33261 whole entry, looked up): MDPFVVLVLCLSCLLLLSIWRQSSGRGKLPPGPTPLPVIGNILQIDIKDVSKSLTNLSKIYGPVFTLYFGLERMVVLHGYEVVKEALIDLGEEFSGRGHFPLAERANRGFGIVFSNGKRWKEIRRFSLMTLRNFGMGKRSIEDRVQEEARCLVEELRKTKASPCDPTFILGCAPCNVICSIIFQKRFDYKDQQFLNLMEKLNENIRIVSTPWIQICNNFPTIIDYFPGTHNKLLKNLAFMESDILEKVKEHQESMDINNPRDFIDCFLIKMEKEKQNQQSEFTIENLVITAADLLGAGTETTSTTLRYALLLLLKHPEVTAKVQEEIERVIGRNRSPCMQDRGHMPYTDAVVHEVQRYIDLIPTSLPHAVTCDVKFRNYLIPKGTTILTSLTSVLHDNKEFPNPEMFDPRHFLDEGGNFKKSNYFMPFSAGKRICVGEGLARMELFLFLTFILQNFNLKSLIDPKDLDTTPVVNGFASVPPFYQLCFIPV

SMILES | Potency [1] | activity change, negative = inhibition [2] | Potency [3] | activity change, negative = inhibition [4] | activity, negative = inhibition [5] | Potency [6] | Potency [7] | outcome [8] | Potency [9] | outcome [10] | activity change, negative = inhibition [11] | max response [11, 18] | max response [11, 19] | Potency [12] | Potency [13] | Potency [14] | outcome [15] | Potency [16] | Potency [17]
CN(C)Cc1ccccc1-c1nc(N2CCOCC2)c2ccccc2n1 | > 11.4 µM (inactive) | 25.9% (inactive) | 20 µM (active) | -1.63% (inactive) | 27.7% (inactive) | > 46 µM (inactive) | > 46 µM (inactive) | inactive | inactive | inactive | 5.13% (inactive) | 11.7% | 18.4% | inactive | inactive | – | – | – | –
CN(C)c1ccc(-c2ccc3ncnc(N4CCNCC4)c3c2)cc1 | > 11.4 µM (inactive) | 5.26% (inactive) | 2.51 µM (active) | -13.1% (inactive) | 5.8% (inactive) | > 46 µM (inactive) | > 46 µM (inactive) | inactive | inactive | inactive | 7.34% (inactive) | -3.08% | 4.85% | – | inactive | inactive | inactive | – | –
COc1ccc(-n2c(=O)cnc3cnc(Oc4ccccc4)nc32)cc1 | > 11.4 µM (inactive) | -8.13% (inactive) | 15.8 µM (active) | 2.58% (inactive) | -13.1% (inactive) | > 9.22 µM (inactive) | > 46 µM (inactive) | inactive | inactive | – | 1.98% (inactive) | 3.82% | 6.57% | – | inactive | inactive | – | – | –
Cc1noc(C)c1-c1cc(NCc2ccccc2)ncn1 | > 11.4 µM (inactive) | -3.94% (inactive) | 5.01 µM (active) | -10.6% (inactive) | -12.8% (inactive) | > 46 µM (inactive) | > 46 µM (inactive) | inactive | – | inactive | 9.87% (inactive) | 11.1% | 18% | inactive | inactive | inactive | inactive | – | –
CN(C)c1ccc(-c2cc(-n3ccnc3)ncn2)cc1 | > 11.4 µM (inactive) | 2.17% (inactive) | 0.158 µM (active) | 9.75% (inactive) | 15.9% (inactive) | > 46 µM (inactive) | > 46 µM (inactive) | inactive | inactive | inactive | 9.39% (inactive) | 11.3% | 23% | – | inactive | inactive | inactive | 0.0631 µM (active) | 7.94 µM (active)
CN1CCN(c2cc(-c3ccc(N(C)C)cc3)ncn2)CC1 | > 11.4 µM (inactive) | -7.42% (inactive) | 2.51 µM (active) | -7.21% (inactive) | 2.2% (inactive) | > 46 µM (inactive) | > 46 µM (inactive) | inactive | – | inactive | 8.21% (inactive) | 7.68% | 16.4% | inactive | inactive | inactive | – | – | –
